# DT40 TDP1 no CPT = qHTS for Inhibitors of human tyrosyl-DNA phosphodiesterase 1 (TDP1): qHTS in cells in absence of CPT; 420,000 tested, 15% active; Potency, µM (titrated, usually from 46.2 µM), usual class: inhibitors; AID 686978, 2013; DT40 Tdp1-/- hTDP1 cells, no CPT, ATP luminescence, 48 h; also: nearly all actives have a fitted effect of over 55% in size
#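 DT40 Tdp1-/-;hTDP1 cells, no CPT (DMSO vehicle only), 400 cells/well; compounds pin-transferred; ≥48 hr, 37 °C; CellTiter-Glo 30 min RT dark, luminescence read.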
# RORgamma inh = ROR gamma (mouse) transcription inhibition; Drosophila S2 Gal4-RORgamma UAS-luciferase reporter, 20 h; 310,000 tested, 5.4% active; P51450; Potency, µM (top dose mostly 53.6 µM), most hits filed as inhibitors; also: nearly all actives have a fitted effect of over 60% in size
# Target sequence (P51450 whole entry, looked up, the tested form may be a part): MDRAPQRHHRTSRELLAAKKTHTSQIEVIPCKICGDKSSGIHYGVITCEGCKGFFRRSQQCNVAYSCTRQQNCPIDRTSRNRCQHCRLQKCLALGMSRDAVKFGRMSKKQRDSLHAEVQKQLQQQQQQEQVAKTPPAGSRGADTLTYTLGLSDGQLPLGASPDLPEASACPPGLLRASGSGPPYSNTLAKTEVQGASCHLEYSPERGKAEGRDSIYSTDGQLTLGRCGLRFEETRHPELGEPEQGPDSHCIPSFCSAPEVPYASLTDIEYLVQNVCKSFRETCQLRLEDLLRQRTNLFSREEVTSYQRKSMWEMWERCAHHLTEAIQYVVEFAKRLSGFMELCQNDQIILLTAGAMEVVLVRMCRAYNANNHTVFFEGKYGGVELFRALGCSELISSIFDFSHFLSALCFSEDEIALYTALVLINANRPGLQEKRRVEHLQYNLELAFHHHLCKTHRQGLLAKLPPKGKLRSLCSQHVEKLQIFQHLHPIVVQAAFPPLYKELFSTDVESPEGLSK
#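 A Gal4/UAS one-hybrid system in insect cells: metallothionein-promoter Gal4–ROR gamma fusion plus Photinus luciferase reporter. Copper sulfate 700 uM final, 20 hr ambient incubation, luminescent detection after 10 min with reagent.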
# VP16 counter = inhibits Gal4-VP16 luciferase reporter, ROR gamma counter-screen | Drosophila S2 Gal4-VP16 UAS-luciferase, luminescence, 20 h | Potency, µM (top dose mostly 53.6 µM), hits mostly inhibitors | 310,000 tested, 3.5% active;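 also: Gal4-VP16 expression switched on by copper sulfate through the metallothionein promoter; nearly all actives have a fitted effect of over 50% in size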
# TDP1 cell CPT = growth inhibition of DT40 Tdp1-/-;hTDP1 cells with camptothecin (screen for TDP1 inhibitors). chicken DT40 Tdp1-/-;hTDP1 cells + 20 nM CPT, ATP luminescence, 48 h. Potency, µM (highest dose often 46.2 µM), usual class: inhibitors. 420,000 tested, 12% active. AID 686979; also: nearly all actives have a fitted effect of over 55% in size
#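 Chicken DT40 Tdp1-/- cells complemented with human TDP1, 400 cells/well, exposed to compounds plus 20 nM camptothecin for at least 48 h at 37 C; viability read as ATP content by CellTiter-Glo luminescence.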
# TDP1 block = inhibitors of human tyrosyl-DNA phosphodiesterase TDP1 | Q9NUW8 | recombinant TDP1, AlphaScreen DNA substrate cleavage | Potency, µM (series often up to 130 µM), usual class: inhibitors | 350,000 tested, 0.28% active | AID 485290; also: nearly all actives have a fitted effect of over 40% in size
#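 Tdp1 1 nM final; 15 min RT w/ cpd; substrate 15 nM, 5 min; beads 10 ug/ml, 10 min; AlphaScreen read. Neg ctrl: no enzyme.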
# Numbers stand for hits; . = inactive; ? = inconclusive; / = no result given; [ ] = dose if it differs, or a comment. Hits are enriched below; roughly 19% of the tested compounds scored in any of these assays. Calls follow the shape of the dose curve; as a rule, active = well fitted curve in the direction sought with a large enough effect; inconclusive = small, poorly fitted or top-dose-only effect, or another doubt; inactive = no such curve, though single readings can be large; an effect the other way counts as inactive or inconclusive.
SMILES,DT40 TDP1 no CPT,RORgamma inh,VP16 counter,TDP1 cell CPT,TDP1 block
CCN(CC)C(=O)c1ccc(N)cc1,.,.,.,.,.
CC1(C)CNC(=O)c2sc(N3CCOCC3)nc2C1,21µM,.,.,8.2µM,.
CCOc1ccccc1CNC(=O)C1CCCN(c2ncnc3onc(-c4ccc(F)cc4)c23)C1 (centres undefined),21µM,/,/,?,.
Cc1ccnc(SCC(=O)Nc2sc3c(c2C#N)CCCC3)n1,2.9µM,?,7.1µM,3.3µM,.
CN(C)c1ccc(NC(=S)NCC2CCCO2)cc1 (centres undefined),.,?,.,.,.
COC(=O)c1[nH]c2ccc(F)cc2c1NS(=O)(=O)c1ccc(OC)cc1,3.3µM,.,.,3.3µM,.
Cn1ccc2c(N3CCCCC3)cc3c(c21)C1CCC3O1 (centres undefined),.,/,/,.,/
Cc1ccc(S(=O)(=O)c2cc(OC(=O)c3ccco3)ccc2OC(=O)c2ccco2)cc1,16µM,.,.,?,.
CC(=O)c1cc(CC=C(C)C)c(O)c(CC=C(C)C)c1O,?,.,.,?,.
CN(C)c1ccc(NC(=O)C[n+]2ccccc2)cc1,.,.,.,.,/
Cc1nc(CS(=O)(=O)c2ccc(Cl)cc2)cc(N2CCOCC2)n1,.,.,.,.,.
Cc1ccccc1NC(=O)Cn1nnc2sc3c(c2c1=O)CC(C)(C)OC3,.,.,.,.,.
O=C(c1ccc(C(F)(F)F)cc1)N(Cc1cc2ccc(F)cc2nc1N1CCOCC1)C1CC1,?,/,/,.[9.04 µM],/
C(=N\Nc1nncc2ccccc12)/c1ccccc1,.,.,.,.,.
COc1ccc(NC(=O)Cn2c(=O)n(CC3CCCO3)c(=O)c3cc(OC)c(OC)cc32)cc1OC (centres undefined),.,.,.,.,/
COc1ccc(CC(=O)Nc2cc(C)ccc2O)cc1OC,.,.,?,.,.
O=C(Cc1ccc(Cl)cc1)NCC(=O)N1CCN(c2ccccc2)CC1,23µM,?,.,29µM,.
CCC(C)NC(=O)c1[nH]c2cc(OC)ccc2c1Sc1ccc(C)cc1 (centres undefined),?,/,/,?,.
CCN1CCN(C(=O)c2ccc3c(=O)n(CCc4ccccc4)c(=O)[nH]c3c2)CC1,.,.,.,?,.
O=C(NNC(=O)c1ccc2c(=O)n3c(nc2c1)CCC3)c1ccc(Cl)cc1,.,/,/,.,.
CCCC[C@@H]1C[C@H]1C(NC(=O)c1ccccc1)c1ccc(C(=O)OC)cc1 (some centres undefined),/,.,.,/,.
COc1ccc(CCNC(=O)c2cnn(-c3ccc(F)cc3)c2C2CCN(C(=O)OC(C)(C)C)CC2)c(OC)c1,13µM,/,/,?,.
Cc1ccc(S(=O)(=O)N2C[C@H]3C(=O)C[C@@H](c4ccccc4F)N(S(=O)(=O)c4ccc(C)cc4)[C@H]3C[C@H]2c2ccccc2F)cc1,10µM,/,/,8.2µM,/
COc1ccccc1-n1c(-c2cn(C)nc2C)n[nH]c1=S,.,.,.,.,.
O=C(NC(NC(=S)Nc1cccc(C(=O)O)c1)C(Cl)(Cl)Cl)OCc1ccccc1 (centres undefined),.,.,.,.,.
SMILES,DT40 TDP1 no CPT,RORgamma inh,VP16 counter,TDP1 cell CPT,TDP1 block
Cc1ccc(Cn2c(=N)c(C(=O)NC3CCCC3)cc3c(=O)n4ccccc4nc32)cc1,6.5µM,.,.,10µM,.
CCC(=O)Nc1ccc(-c2nc(-c3ccccc3)n(CC(=O)N3CCCCC3)n2)cc1,.,.,.,.,.
CCCNC(=O)C1(C)CCCN(Cc2ccc3ccccc3c2)C1 (centres undefined),23.1µM,/,/,?,/
O=C(Nc1ccc(F)cc1)C(c1ccncc1)N1CCN(C(=O)c2ccco2)CC1 (centres undefined),.,/,/,.,/
CCn1c(CC(=O)Nc2ccc(C)cc2)nnc1SCC(=O)N1CCN(c2ccccc2)CC1,?,?,.,.,.
C=CCOC(=O)C1=C[C@H](C2CC2)[C@@H](CCCO)[C@H](OCC)O1,.,.,.,.,.
Cc1ccc(OCc2cc(C(=O)N(C)Cc3cnn(-c4ccccc4C)c3)no2)cn1,18µM,?,?,12µM,.
CC[C@]12c3[nH]c4cc(-c5ccco5)ccc4c3CCN1C(=O)[C@@H](CC(=O)NCc1cccc(C(F)(F)F)c1)C[C@@H]2C(=O)N1CCN(C(=O)C2CC2)CC1,?,/,/,16µM,.

# Screening results deposited in PubChem BioAssay by National Center for Advancing Translational Sciences (NCATS).
